This note sets out measurements from PubChem BioAssay (NCATS).

Inconclusive results are not listed. The source made the active and inactive calls. The call rests on the fitted dose curve; in most records, active means well fitted inhibition curve with a large enough effect; inconclusive means small, poorly fitted or top-dose-only effect; inactive means flat fitted curve, though single readings scatter.
On the % scale 0 is the no-effect control and ±100 the full control effect; potency means the concentration at half of the fitted maximal effect.

Dual specificity protein kinase CLK4 (Homo sapiens), sequence (Q9HAZ1 whole entry, looked up): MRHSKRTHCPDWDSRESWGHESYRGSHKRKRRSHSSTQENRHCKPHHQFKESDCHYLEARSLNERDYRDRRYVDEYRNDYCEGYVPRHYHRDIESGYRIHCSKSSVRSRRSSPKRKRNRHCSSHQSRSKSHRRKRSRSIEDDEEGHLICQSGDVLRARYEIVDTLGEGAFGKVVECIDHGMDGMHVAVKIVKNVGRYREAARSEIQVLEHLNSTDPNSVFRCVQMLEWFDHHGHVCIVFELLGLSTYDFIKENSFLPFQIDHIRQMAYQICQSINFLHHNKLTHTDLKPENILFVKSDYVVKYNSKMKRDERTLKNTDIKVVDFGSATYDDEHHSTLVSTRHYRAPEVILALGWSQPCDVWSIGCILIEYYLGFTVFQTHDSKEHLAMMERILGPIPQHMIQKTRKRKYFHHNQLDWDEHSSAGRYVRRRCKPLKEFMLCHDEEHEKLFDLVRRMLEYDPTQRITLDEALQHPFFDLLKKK

One assay addresses Dual specificity protein kinase CLK4 (Homo sapiens) (UniProt Q9HAZ1). The assay is described as follows: qHTS Assay for Inhibitors of CDC-like Kinase 4 (ADP-FP Assay) (AID 1795). Further: nearly all actives have a fitted effect of over 60% in size.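 On activity change, negative = inhibition: recombinant human CLK4 phosphorylating RS repeat peptide at 1 µM ATP.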 The settings on record: Transcreener ADP fluorescence polarization; series mostly up to 50 µM; activity change, negative = inhibition: at the top concentration. Put shortly:
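Inhibition of ADP formation by 6.25 nM Clk4 is measured using 1 uM ATP and 100 uM RS repeat peptide over one hour. Produced ADP displaces a fluorescent tracer from antibody, lowering polarization.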
As for `c1nc(NC2CCNCC2)c2cc(-c3ccoc3)ccc2n1`, the Potency was 0.631 µM (active).

Take `COc1ccc(-c2nc3cnc(Oc4ccccc4)nc3n(CCC#N)c2=O)cc1`: the “activity change, negative = inhibition” value is 0.23% (inactive).

As for `COc1ccc(-c2nc3cnc(N4CCN(C)CC4)nc3n(Cc3cccs3)c2=O)cc1`, the “activity change, negative = inhibition” value was 8.35% (inactive).

For the molecule `COc1ccc(-n2c(=O)c(-c3ccc(F)cc3)nc3cnc(N4CCOCC4)nc32)cc1`, the “activity change, negative = inhibition” value is 4.86% (inactive).

In the case of `O=c1c(-c2ccc(F)cc2)nc2cnc(Oc3ccccc3)nc2n1C1CC1`, the “activity change, negative = inhibition” value is 7.66% (inactive).

On to `CCNc1ncc2nc(-c3cccs3)c(=O)n(C)c2n1`, for which the “activity change, negative = inhibition” value is 2.53% (inactive).

With `COCCn1c(=O)c(C)nc2cnc(N(C)C)nc21`, the “activity change, negative = inhibition” value is 9.11% (inactive).

Turning to `COCCNc1ncnc2ccc(-c3cccc(NS(C)(=O)=O)c3)cc12`, the Potency is 11.2 µM (active).

Take `CC(=O)NCCNc1ncncc1-c1ccc(N(C)C)cc1`: the “activity change, negative = inhibition” value was 3.29% (inactive).

`COc1ccc(Oc2ncc3nc(-c4ccc(OC)cc4)c(=O)n(C)c3n2)cc1`: the “activity change, negative = inhibition” value is 11% (inactive).

Consider `CN1CCN(c2ncc3nc(-c4ccc(Cl)cc4)c(=O)n(-c4ccccc4)c3n2)CC1`, for which the “activity change, negative = inhibition” value is 12.4% (inactive).

As to `CN1CCN(c2ccnc(-c3ccoc3)n2)CC1`, the “activity change, negative = inhibition” value was 10% (inactive).

On to `Cc1ccccc1-c1nccc(NCc2cccs2)n1`, for which the “activity change, negative = inhibition” value is 5.34% (inactive).

As for `O=c1cnc2cnc(Oc3cccc(Cl)c3)nc2n1C[C@H]1CCCO1`, the “activity change, negative = inhibition” value was 2.79% (inactive).

As to `CS(=O)(=O)Nc1cccc(-c2ccc3ncnc(NC4CC4)c3c2)c1`, the Potency is 4.47 µM (active).

For the molecule `COc1ccc2[nH]cc(CCNc3ncnc4ccc(-c5cccnc5)cc34)c2c1`, the Potency is 3.16 µM (active).

Consider `CC(=O)NCCNc1ncnc2ccc(-c3ccoc3)cc12`, for which the Potency is 0.355 µM (active).

As for `c1csc(CNc2ncnc3ccc(-c4ccoc4)cc23)c1`, the Potency is 0.0501 µM (active).

As to `c1cncc(CNc2ncncc2-c2cccnc2)c1`, the “activity change, negative = inhibition” value was 7.5% (inactive).

With `CCNc1ncc2nc(-c3cn(C)c4ccccc34)c(=O)n(C)c2n1`, the “activity change, negative = inhibition” value is 9.26% (inactive).

With `COc1ccc(-c2nc3cnc(Oc4cccc(Cl)c4)nc3n(C3CC3)c2=O)cc1`, the “activity change, negative = inhibition” value is 6.2% (inactive).

The target of another assay is Ubiquitin carboxyl-terminal hydrolase 1 (Homo sapiens) (UniProt O94782). The assay is described as follows: Inhibitors of USP1/UAF1: Pilot qHTS (AID 504865). Further: nearly all actives have a fitted effect of over 35% in size.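 On activity change, negative = inhibition: rhodamine fluorescence freed from ubiquitin-rhodamine substrate followed over time; top concentration of the series differs between compounds.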 The settings on record: purified USP1/UAF1, Ub-rhodamine cleavage fluorescence; series mostly up to 54.9 µM; activity change, negative = inhibition: at the top concentration. Put shortly: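 Kinetic fluorescence assay: 1nM USP1/UAF1, 15 min compound preincubation, then 150nM Ub-Rho; 480/540 nm.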
Ubiquitin carboxyl-terminal hydrolase 1 (Homo sapiens), sequence (O94782 whole entry, looked up): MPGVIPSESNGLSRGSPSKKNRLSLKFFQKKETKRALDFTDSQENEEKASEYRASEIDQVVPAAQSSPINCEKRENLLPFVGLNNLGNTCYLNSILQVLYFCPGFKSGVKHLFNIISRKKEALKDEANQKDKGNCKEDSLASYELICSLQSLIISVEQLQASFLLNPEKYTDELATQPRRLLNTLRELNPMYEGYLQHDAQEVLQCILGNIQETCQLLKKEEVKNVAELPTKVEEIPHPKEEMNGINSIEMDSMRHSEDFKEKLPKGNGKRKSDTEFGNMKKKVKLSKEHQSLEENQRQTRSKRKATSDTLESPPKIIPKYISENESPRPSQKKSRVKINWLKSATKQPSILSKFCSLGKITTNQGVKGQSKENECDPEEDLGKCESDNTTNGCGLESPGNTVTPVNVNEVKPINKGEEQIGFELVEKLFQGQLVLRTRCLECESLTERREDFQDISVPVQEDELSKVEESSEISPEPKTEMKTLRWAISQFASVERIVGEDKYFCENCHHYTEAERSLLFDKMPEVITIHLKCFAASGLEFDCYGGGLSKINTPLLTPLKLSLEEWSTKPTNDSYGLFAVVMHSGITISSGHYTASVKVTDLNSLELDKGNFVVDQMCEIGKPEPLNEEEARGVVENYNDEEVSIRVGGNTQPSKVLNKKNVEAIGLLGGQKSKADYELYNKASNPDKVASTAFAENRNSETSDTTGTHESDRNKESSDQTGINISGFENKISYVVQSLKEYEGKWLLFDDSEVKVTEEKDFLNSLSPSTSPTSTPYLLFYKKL
`Cc1ccccc1-c1cncnc1NCc1ccccc1`: the “activity change, negative = inhibition” value was -13.6% (inactive).

For `CN(C)C(=O)c1ccc(-c2cc(NCc3cccnc3)ncn2)cc1`, the “activity change, negative = inhibition” value was -8.86% (inactive).

`Cc1noc(C)c1-c1cc(NCc2cccnc2)ncn1`: the “activity change, negative = inhibition” value is -8.38% (inactive).

As for `CN(C)c1ncc2nc(-c3cc(F)cc(F)c3)c(=O)n(CCC#N)c2n1`, the “activity change, negative = inhibition” value is -5.44% (inactive).

Take `c1nc(NC2CCNCC2)c2cc(-c3ccoc3)ccc2n1`: the “activity change, negative = inhibition” value was -15.5% (inactive).

With `Fc1ccc(Nc2ncncc2-c2ccccc2C(F)(F)F)cc1`, the “activity change, negative = inhibition” value was -9.12% (inactive).

As to `COc1ccc(-c2nc3cnc(Oc4ccccc4)nc3n(CCC#N)c2=O)cc1`, the “activity change, negative = inhibition” value is -15% (inactive).

For `COc1ccc(-c2nc3cnc(N4CCN(C)CC4)nc3n(Cc3cccs3)c2=O)cc1`, the “activity change, negative = inhibition” value is -13% (inactive).

With `COc1ccc(-n2c(=O)c(-c3ccc(F)cc3)nc3cnc(N4CCOCC4)nc32)cc1`, the “activity change, negative = inhibition” value was -8.09% (inactive).

With `Cc1noc(C)c1-c1nccc(N2CCOCC2)n1`, the “activity change, negative = inhibition” value is -22.8% (inactive).

For the molecule `COc1ccccc1CCn1c(=O)c(-c2cccc(F)c2)nc2cncnc21`, the “activity change, negative = inhibition” value was -20.5% (inactive).

Take `COCCn1c(=O)cnc2cnc(Oc3ccc(OC)cc3)nc21`: the “activity change, negative = inhibition” value was -5.14% (inactive).

Consider `O=c1c(-c2ccc(F)cc2)nc2cnc(Oc3ccccc3)nc2n1C1CC1`, for which the “activity change, negative = inhibition” value was -9.32% (inactive).

With `COc1ccc(Oc2ncc3nc(C)c(=O)n(C[C@H]4CCCO4)c3n2)cc1`, the “activity change, negative = inhibition” value was -5.56% (inactive).

Turning to `CCNc1ncc2nc(-c3cccs3)c(=O)n(C)c2n1`, the “activity change, negative = inhibition” value was -12.8% (inactive).

For the molecule `COCCNc1nc(-c2ccccc2Cl)nc2ccccc12`, the “activity change, negative = inhibition” value is -13.7% (inactive).

Regarding `CN(C)c1ccc(-c2ccc3ncnc(N(C)C)c3c2)cc1`, the “activity change, negative = inhibition” value is -11.9% (inactive).

As to `COCCn1c(=O)c(C)nc2cnc(N(C)C)nc21`, the “activity change, negative = inhibition” value was -7.38% (inactive).

Take `COCCNc1ncnc2ccc(-c3cccc(NS(C)(=O)=O)c3)cc12`: the “activity change, negative = inhibition” value is -13.4% (inactive).

With `CC(=O)NCCNc1ncncc1-c1ccc(N(C)C)cc1`, the “activity change, negative = inhibition” value is -11.5% (inactive).

For `COc1ccc(Oc2ncc3nc(-c4ccc(OC)cc4)c(=O)n(C)c3n2)cc1`, the “activity change, negative = inhibition” value is -3.85% (inactive).

Regarding `CN1CCN(c2ncc3nc(-c4ccc(Cl)cc4)c(=O)n(-c4ccccc4)c3n2)CC1`, the “activity change, negative = inhibition” value was -5.5% (inactive).

Turning to `CN1CCN(c2ccnc(-c3ccoc3)n2)CC1`, the “activity change, negative = inhibition” value is -15.4% (inactive).

Consider `Cc1ccccc1-c1nccc(NCc2cccs2)n1`, for which the Potency is 25.1 µM (active).

Turning to `Cc1cccc(CNc2cc(-c3c(C)noc3C)ncn2)c1`, the “activity change, negative = inhibition” value was -15.1% (inactive).

In the case of `O=c1cnc2cnc(Oc3cccc(Cl)c3)nc2n1C[C@H]1CCCO1`, the “activity change, negative = inhibition” value is -8.47% (inactive).

On to `CS(=O)(=O)Nc1cccc(-c2ccc3ncnc(NC4CC4)c3c2)c1`, for which the “activity change, negative = inhibition” value was -11.4% (inactive).

With `COc1ccc(-n2c(=O)cnc3cnc(N(C)C)nc32)cc1`, the “activity change, negative = inhibition” value was -6.28% (inactive).

`COc1cccc(Nc2ncc3nc(C)c(=O)n(C4CC4)c3n2)c1`: the “activity change, negative = inhibition” value was -11.7% (inactive).

Take `COc1ccc2[nH]cc(CCNc3ncnc4ccc(-c5cccnc5)cc34)c2c1`: the “activity change, negative = inhibition” value is -16.6% (inactive).

On to `CC(=O)NCCNc1ncnc2ccc(-c3ccoc3)cc12`, for which the “activity change, negative = inhibition” value was -5.81% (inactive).

Consider `CNc1ncnc2ccc(-c3ccccc3CN(C)C)cc12`, for which the “activity change, negative = inhibition” value is -10.6% (inactive).

For `c1csc(CNc2ncnc3ccc(-c4ccoc4)cc23)c1`, the “activity change, negative = inhibition” value was -26% (inactive).

Take `COCCn1c(=O)c(C)nc2cnc(Oc3ccc(OC)cc3)nc21`: the “activity change, negative = inhibition” value was -3.69% (inactive).

Consider `c1cncc(CNc2ncncc2-c2cccnc2)c1`, for which the “activity change, negative = inhibition” value is -6.94% (inactive).

For `CN(C)C(=O)c1ccc(-c2cc(Nc3ccccc3)ncn2)cc1`, the “activity change, negative = inhibition” value was -15.7% (inactive).

`COCCNc1ncnc2ccc(-c3ccoc3)cc12`: the “activity change, negative = inhibition” value was -6.06% (inactive).

As to `COc1cccc(Cn2c(=O)cnc3cncnc32)c1`, the “activity change, negative = inhibition” value was -8.29% (inactive).

Turning to `CCNc1ncc2nc(-c3cn(C)c4ccccc34)c(=O)n(C)c2n1`, the “activity change, negative = inhibition” value is -3.99% (inactive).

Turning to `COc1ccc(-c2nc3cnc(Oc4cccc(Cl)c4)nc3n(C3CC3)c2=O)cc1`, the “activity change, negative = inhibition” value is -7.49% (inactive).
